TrxR1 substrate – rat thioredoxin reductase 1 substrate activity; purified TrxR1 substrate turnover, NADPH consumption readout; Potency, µM (top dose mostly 114 µM), without a hit: at the top dose activity change, negative = substrate turnover; 390,000 tested, 0.01% active; AID 588456; note: potency is the fitted concentration of half-maximal effect; % is set by controls: 0 for no effect and ±100 for the full control effect; nearly all actives have a fitted effect of over 50% in size
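Rat TrxR1, dispensed at 90 nM, was prereduced with 400 uM NADPH (final) for 5 min at ~22 deg C, then incubated with compound 15 min before 400 uM selenite. A first-read NADPH fluorescence drop versus no-compound background flagged substrates.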
IL-2 act – activators of IL-2 | IL-2 activation reporter assay, cell-based qHTS; stimulated with anti-CD3/CD4/CD28 beads; in transgenic mouse T cells | activation, % (series mostly up to about 46 µM) | 360,000 tested, 0.065% active | AID 652025; in the data active = activation above about 50%; inconclusive = mostly about 30% to 49%; note: 0% is about no effect
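Unstimulated transgenic mouse T cells, 750 per well, received compound and, after 60 minutes, anti-CD3/anti-CD4 bead plus anti-CD28 stimulation. EGFP and DsRed were quantified after 18 hours.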
Giardia kill – kills Giardia lamblia; Giardia lamblia trophozoite viability; activity change, % at 7.66 µM, hits read low; 340,000 tested, 0.15% active; in the data active = activity change below about -80%; inconclusive = between about -30% and that limit;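 note: parasites exposed to compound for two days anaerobically before the ATP read; % is set by controls: 0 for no effect and ±100 for the full control effect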
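Compounds were tested on trophozoites seeded at 100 cells/well and held 48 hrs at 37 deg C anaerobically. An ATP-based luminescent kit measured the remaining live cells.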
BRCA1 expr act – increases BRCA1 expression; MCF7-BRCA1-FFLuc reporter, luminescence, 48 h; response scale: scaled: vehicle 0%, 10 µM genistein 100%; Potency, µM (titrated, usually from 46.1 µM), without a hit: at the highest dose activation, most hits filed as activators; 380,000 tested, 1.1% active; AID 624202; note: potency is the fitted concentration of half-maximal effect; nearly all actives have a fitted effect of over 80% in size
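Compounds are tested at multiple concentrations on MCF7 BRCA1-luciferase reporter cells seeded at 2000 per well; after 48 h, a single luminescence end-point is taken and curves fitted to the normalized data.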
TrxR1 inh – inhibitors of rat thioredoxin reductase 1. recombinant rTrxR1, NADPH fluorescence consumption, selenite substrate. Potency, µM (doses to about 114 µM), for inactives: at the top dose activity change, negative = inhibition, hits mostly inhibitors. 390,000 tested, 1% active. AID 588453; note: potency is the fitted concentration of half-maximal effect; % is set by controls: 0 for no effect and ±100 for the full control effect; nearly all actives have a fitted effect of over 65% in size
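Rat TrxR1 (90 nM in the dispensed reagent) was pre-reduced with 400 uM NADPH for 5 min at room temperature, then incubated with compound for 15 min. After 400 uM selenite was added, NADPH fluorescence (Ex 340/Em 450 nm) was followed for 8 min.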
IDH1 R132H inh – human IDH1 R132H inhibition | O75874 | IDH1-R132H enzyme, NADPH consumption, diaphorase/resazurin fluorescence | Potency, µM (doses to about 76.6 µM), without a hit: top-dose activity change, negative = inhibition, most hits filed as inhibitors | 390,000 tested, 0.093% active; note: potency is the fitted concentration of half-maximal effect; % is set by controls: 0 for no effect and ±100 for the full control effect; nearly all actives have a fitted effect of over 65% in size
Target sequence (O75874 whole entry R132H, stated change not applied): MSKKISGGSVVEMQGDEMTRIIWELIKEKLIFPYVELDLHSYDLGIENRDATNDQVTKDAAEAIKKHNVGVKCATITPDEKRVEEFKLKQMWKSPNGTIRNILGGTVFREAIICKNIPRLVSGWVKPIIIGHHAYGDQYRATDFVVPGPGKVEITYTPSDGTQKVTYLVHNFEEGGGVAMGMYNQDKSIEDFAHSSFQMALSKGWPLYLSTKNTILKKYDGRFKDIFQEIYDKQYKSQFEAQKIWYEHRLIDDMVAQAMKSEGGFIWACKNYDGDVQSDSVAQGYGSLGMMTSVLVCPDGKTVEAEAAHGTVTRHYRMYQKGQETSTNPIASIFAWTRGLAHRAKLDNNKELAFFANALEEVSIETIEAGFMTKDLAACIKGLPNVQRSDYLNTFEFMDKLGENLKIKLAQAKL
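IDH1-R132H (0.5 ug/mL) preincubated 30 min with compound, then NADPH (0.016 mM) and alpha-KG (2 mM) added; 80 min at RT, pH 7.5. Remaining NADPH coupled via diaphorase/resazurin to fluorescence (540/590 nm); concentration-response curves normalized to no-enzyme control.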
Starred values were filed as active, the others as inactive; [ ] = remark or other dose. Hits are enriched below; roughly 2.2% of the tested compounds scored in any of these assays. Unless noted, calls come from the whole dose curve; as a rule, active = well fitted curve in the direction sought with a large enough effect; inconclusive = small, poorly fitted or top-dose-only effect, or another doubt; inactive = no such curve, though single readings can be large; an effect the other way counts as inactive or inconclusive.

Screening O=C(NC(=S)Nc1ccc2nc[nH]c2c1)c1ccccc1 returned TrxR1 substrate 6%, IL-2 act -1, Giardia kill -9, BRCA1 expr act 4µM*, TrxR1 inh inconclusive and IDH1 R132H inh 1%.
Screening C=CCN1c2ccc(Br)cc2C(=O)CS1(=O)=O returned TrxR1 substrate 4%, IL-2 act 1, Giardia kill -15, BRCA1 expr act 2%, TrxR1 inh 7.1µM* and IDH1 R132H inh -14%.
Cc1ccccc1S(=O)(=O)c1cc2ccccc2nc1N was read as TrxR1 substrate 15%[57.1 µM], IL-2 act -1, Giardia kill -19, BRCA1 expr act -25%, TrxR1 inh 36%[57.1 µM] and IDH1 R132H inh 11%.
`CCN1C(=O)c2ccccc2S(=O)(=O)c2ccc(C(=O)NCc3ccccc3)cc21` gave TrxR1 substrate 1%, BRCA1 expr act -7%, TrxR1 inh 13% and IDH1 R132H inh 10%.
For CCOC(=O)c1c(N)c2cc([N+](=O)[O-])cnc2n1C the results were TrxR1 substrate -2%[57.1 µM], IL-2 act 1, Giardia kill -3, BRCA1 expr act -18%, TrxR1 inh -16%[57.1 µM] and IDH1 R132H inh 1%.
Screening COc1ccc(N=C2C(=S)N(c3ccc(OC)cc3)C(=NS(=O)(=O)c3ccccc3)N2c2ccccc2)cc1 returned TrxR1 substrate 6%[11.4 µM], IL-2 act -1, Giardia kill -10, BRCA1 expr act 3.5µM*, TrxR1 inh -10%[11.4 µM] and IDH1 R132H inh 2%.
Screening CCOC(=O)CC(=O)CSc1nc2c(sc(=S)n2-c2ccc(OCC)cc2)c(=O)[nH]1 returned TrxR1 substrate 5%[57.1 µM], IL-2 act 0, Giardia kill 21, BRCA1 expr act -16%, TrxR1 inh -7%[57.1 µM] and IDH1 R132H inh 6%.
Screening CC(=O)Nc1cccc(NC(=O)c2ccc3[nH]c(C)c(C)c3c2)c1 returned TrxR1 substrate 4%[57.1 µM], IL-2 act -3, Giardia kill 6, BRCA1 expr act 10µM*, TrxR1 inh -4%[57.1 µM] and IDH1 R132H inh 27%.
Screening CCc1ccc(CNc2ccc(O)cc2)cc1 returned TrxR1 substrate -11%[57.1 µM], IL-2 act -2, Giardia kill 3, BRCA1 expr act -74%, TrxR1 inh inconclusive and IDH1 R132H inh 18%.
`Cc1ccc(C)c(NC(=O)CSc2cn(CC(=O)N3CCCCC3)c3ccccc23)c1` gave TrxR1 substrate -8%, TrxR1 inh -1% and IDH1 R132H inh -18%.
Screening CC(=O)Nc1ccc2nc(-c3cccs3)[nH]c2c1 returned TrxR1 substrate 498%[57.1 µM], IL-2 act 0, Giardia kill -11, BRCA1 expr act 6.3µM*, TrxR1 inh 42%[57.1 µM] and IDH1 R132H inh -1%.
`Cc1ccc(-n2ncc3c(NCc4cccnc4)ncnc32)cc1C` gave TrxR1 substrate 17%, IL-2 act -3, Giardia kill 26, BRCA1 expr act 1µM*, TrxR1 inh 10% and IDH1 R132H inh 12%.
O=C(N/N=C/c1ccncc1)c1cccs1 was read as TrxR1 substrate -6%, IL-2 act -4, Giardia kill -25, BRCA1 expr act 13µM*, TrxR1 inh 2% and IDH1 R132H inh 8%.
Screening O=c1c2ccccc2nnn1CSc1nnc2ccccn12 returned TrxR1 substrate -5%, IL-2 act 0, Giardia kill -4, BRCA1 expr act 5.6µM*, TrxR1 inh 9% and IDH1 R132H inh 0%.
N#C/C(=C/c1ccc(-c2ccc(S(N)(=O)=O)cc2)o1)C(=O)Nc1ccccc1 was read as TrxR1 substrate 5%[57.1 µM], IL-2 act inconclusive, Giardia kill -19, BRCA1 expr act -23%, TrxR1 inh -2%[57.1 µM] and IDH1 R132H inh -4%.
For O=C(C[n+]1cnn(CC(=O)c2ccc(Cl)cc2Cl)c1)c1ccc([N+](=O)[O-])cc1 the results were TrxR1 substrate -7%, IL-2 act 1, Giardia kill 0, BRCA1 expr act -87%, TrxR1 inh 50µM* and IDH1 R132H inh 5%.
